Values joined by “and” are separate entries in the source; they are usually repeats but may differ in a detail not shown here. Equal values may be shown once. Results filed as inconclusive are left out. Active and inactive are the calls of the source. Calls come from the whole dose curve; as a rule, active = well fitted curve in the direction sought with a large enough effect; inconclusive = small, poorly fitted or top-dose-only effect, or another doubt; inactive = no such curve, though single readings can be large; an effect the other way counts as inactive or inconclusive.

In assay [1] the test system is Zika virus NS2B-NS3 protease (unlinked). The assay is described as follows: Optimization of GU AMC qHTS for Zika virus inhibitors: Unlinked NS2B-NS3 protease assay (AID 1347151). Note: nearly all actives have a fitted effect of over 80% in size. The following applies: recombinant ZIKV NS2B-NS3 protease, fluorogenic AMC substrate; series mostly up to 52.5 µM. The method, boiled down: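 Noncovalent NS2B hydrophilic domain–NS3 protease complex (25 nM final) in 10 mM Tris-HCl pH 8.0, 0.01% Tween 20; AMC substrate, room temperature 15 min (~20% conversion); fluorescence change normalized, 4-parameter Hill fit.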
On the technique in general: Quantitative high-throughput screening tests each substance at several concentrations.

Assay [2] concerns Zika virus NS2B-NS3 protease (linked construct). Kind of assay: Confirmatory screen NINDS AMC qHTS for Zika virus inhibitors (AID 1347152). Note: potency is the fitted concentration of half-maximal effect; nearly all actives have a fitted effect of over 70% in size. As to conditions: Purified linked NS2B-NS3, AMC substrate fluorescence; series mostly up to 56.6 µM. The method, boiled down: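 Linked NS2B-NS3 protease, 1 nM, in 10 mM Tris-HCl pH 8.0, 0.01% Tween 20; compounds preincubated 15 min at room temperature. Nle-KRR-AMC 10 microM (Km 18.3 µM); 15-min fluorescence change (340/450 nm) fitted to 4-parameter Hill.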

In assay [3] the test system is Zika virus NS2B-NS3 protease (unlinked complex). Kind of assay: Confirmatory screen GU AMC qHTS for Zika virus inhibitors (AID 1347153).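 Note: enzyme at 25 nM with substrate at 10 µM below its Km of 18.3 µM; potency is the fitted concentration of half-maximal effect; nearly all actives have a fitted effect of over 70% in size.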 The following applies: Recombinant NS2B-NS3 protease, AMC substrate fluorescence; series mostly up to 57.1 µM. The method, boiled down:
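Noncovalent NS2B hydrophilic domain/NS3 protease complex (25 nM) in 10 mM Tris-HCl pH 8.0, 0.01% Tween 20 was preincubated 15 min at room temperature with compounds. Then 10 µM AMC substrate (Km 18.3 µM) was added; fluorescence was read over 15 min and fitted to a 4-parameter Hill equation.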

The target in assay [4] is N-terminal Xaa-Pro-Lys N-methyltransferase 1 (Homo sapiens) (UniProt Q9BV86). Kind of assay: qHTS Assay for Inhibitors of N-terminal methyltransferase 1 (NTMT1): LOPAC validation of the NTMT1 SAHH-coupled ThioGlo3 Assay (AID 1347143).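 Note: SAH from peptide methylation measured as thiol fluorescence via SAHH coupling and ThioGlo3; nearly all actives have a fitted effect of over 70% in size.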 Note: potency is the fitted concentration of half-maximal effect. As to conditions: recombinant NTMT1, SAHH-coupled ThioGlo3 fluorescence; series mostly up to 114 µM. The method in brief: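 NTMT1 125nM + cpds (various conc.), 1 min RT; add SAM 100uM/SAHH 10uM/ThioGlo3 15uM (addition mix). SAHH-coupled thiol detection, Ex340/Em450, t0 and 30 min RT; signal normalized to background. LOPAC 1280-cpd pilot.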

The target of the next assay is Furin (Homo sapiens) (UniProt P09958). The assay is described as follows: Furin counterscreen qHTS for Zika virus inhibitors (AID 1347149). Note: potency is the fitted concentration of half-maximal effect; nearly all actives have a fitted effect of over 70% in size. As to conditions: furin enzymatic counterscreen, fluorogenic substrate; series mostly up to 57.5 µM. The method in brief: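 Counterscreen measures cleavage of 2 microM BOC-RVRR-AMC, below its ~15 microM Km, by 5 nM full-length human furin at pH 7.0 after a 15-min compound preincubation. Inhibition derives from the 15-min fluorescence increase at 37C.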
Chain of Furin (Homo sapiens) (P09958 whole entry, looked up): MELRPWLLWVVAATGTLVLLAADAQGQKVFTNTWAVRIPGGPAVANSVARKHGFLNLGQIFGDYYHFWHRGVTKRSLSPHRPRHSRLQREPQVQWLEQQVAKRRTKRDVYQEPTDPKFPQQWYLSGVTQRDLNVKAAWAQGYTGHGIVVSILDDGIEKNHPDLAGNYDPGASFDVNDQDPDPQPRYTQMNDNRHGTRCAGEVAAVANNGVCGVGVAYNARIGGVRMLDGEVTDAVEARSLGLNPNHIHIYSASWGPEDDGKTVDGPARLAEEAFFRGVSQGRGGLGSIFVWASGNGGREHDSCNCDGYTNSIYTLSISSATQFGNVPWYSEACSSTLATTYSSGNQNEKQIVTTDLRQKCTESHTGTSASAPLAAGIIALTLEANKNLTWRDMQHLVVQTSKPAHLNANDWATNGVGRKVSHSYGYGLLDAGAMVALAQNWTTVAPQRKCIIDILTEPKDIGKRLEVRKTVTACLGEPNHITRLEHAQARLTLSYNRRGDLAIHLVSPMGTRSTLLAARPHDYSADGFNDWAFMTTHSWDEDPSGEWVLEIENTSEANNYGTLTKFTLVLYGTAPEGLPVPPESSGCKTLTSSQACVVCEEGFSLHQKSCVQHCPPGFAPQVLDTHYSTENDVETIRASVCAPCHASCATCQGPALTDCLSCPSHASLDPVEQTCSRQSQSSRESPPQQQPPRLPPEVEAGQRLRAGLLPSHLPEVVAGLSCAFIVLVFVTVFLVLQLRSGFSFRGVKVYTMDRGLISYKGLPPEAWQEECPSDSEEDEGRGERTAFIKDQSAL

Chain of N-terminal Xaa-Pro-Lys N-methyltransferase 1 (Homo sapiens) (Q9BV86 whole entry, looked up): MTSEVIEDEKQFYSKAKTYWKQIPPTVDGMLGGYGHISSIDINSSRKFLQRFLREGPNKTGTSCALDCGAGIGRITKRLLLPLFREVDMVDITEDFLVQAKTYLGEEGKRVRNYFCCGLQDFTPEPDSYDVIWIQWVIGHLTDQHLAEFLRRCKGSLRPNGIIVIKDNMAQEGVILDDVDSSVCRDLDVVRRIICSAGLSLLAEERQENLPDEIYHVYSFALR

For `Fc1ccc(C(OCCN2CCN(CCCc3ccccc3)CC2)c2ccc(F)cc2)cc1`, the Potency entry in assay [1] was “inactive”.

On to `COC[C@H]1OC(=O)c2coc3c2[C@@]1(C)C1=C(C3=O)C2CCC(=O)[C@@]2(C)C[C@H]1OC(C)=O` (some centres not stated), for which the Potency result in assay [1] is “inactive”.

Regarding `O=C(O)C(=O)c1cn(Cc2ccccc2)c2ccc(-c3ccc(OC(F)(F)F)cc3)cc12`, the Potency was 7.84 µM (active) in assay [2] and 9.61 µM (active) in assay [3].

With `CC(C)=CCOc1c2occc2cc2ccc(=O)oc12`, in assay [1], the Potency result is “inactive”.

For the compound `COc1ccc(C(CN(C)C)C2(O)CCCCC2)cc1` (configuration not stated), the Potency entry in assay [4] and in assay [1] was “inactive” throughout.

Take `Cc1ccc(-c2nc3ccc(C)cn3c2CC(=O)N(C)C)cc1`: the Potency with Furin (Homo sapiens) is 8.55 µM (active); in assay [2] it was 27.1 µM (active).

`CCCN1CCC[C@@H]2Cc3[nH]ncc3C[C@H]21`: the Potency result in assay [4] and in assay [1] was “inactive” each time.

`CC(O)(CS(=O)(=O)c1ccc(F)cc1)C(=O)Nc1ccc(C#N)c(C(F)(F)F)c1` (configuration not stated): in assay [1], the Potency entry was “inactive”.

As to `O=c1[nH]c2ccccc2n1C1CCN(CCCC(c2ccc(F)cc2)c2ccc(F)cc2)CC1`, the Potency result in assay [4] and in assay [1] was “inactive” throughout.

For `CC(CCc1ccccc1)NC(C)C(O)c1ccc(O)cc1` (configuration not stated), the Potency entry in assay [4] and in assay [1] was “inactive” in each case.

Consider `NCC(CC(=O)O)c1ccc(Cl)cc1` (configuration not stated), for which the Potency entry in assay [4] and in assay [1] was “inactive” throughout.

Take `CNCC(O)c1ccc(O)cc1` (configuration not stated): the Potency result in assay [4] and in assay [1] was “inactive” in each case.

For `Cc1cc(SCc2sc(-c3ccc(C(F)(F)F)c(F)c3)nc2C)ccc1OCC(=O)O`, the Potency is 17.1 µM (active) and 12.4 µM (active) in assay [2]; 19.2 µM (active) and 17.1 µM (active) in assay [3].

Regarding `O=c1oc2ccccc2c(O)c1C(CC(O)c1ccc(-c2ccc(Br)cc2)cc1)c1ccccc1` (configuration not stated), the Potency in the assay with Furin (Homo sapiens) is 26.4 µM (active).

Regarding `c1ccc2c(c1)OCC(C1=NCCN1)O2` (configuration not stated), the Potency in assay [4] was 56.2 µM (active). Moreover, the Potency entry in assay [1] was “inactive”.

Consider `c1ccc(C2CC2)c(OCC2=NCCN2)c1`, for which the Potency entry in assay [4] and in assay [1] was “inactive” throughout.

Turning to `NN=C(N)N`, the Potency entry in assay [4] and in assay [1] was “inactive” each time.

With `O=C1NCN(c2ccccc2)C12CCN(CC1COc3ccccc3O1)CC2` (configuration not stated), the Potency result in assay [4] and in assay [1] was “inactive” in each case.

On to `Cc1ncc(CNC(=O)N(CCCl)N=O)c(N)n1`, for which the Potency result in assay [1] was “inactive”.

Source of the values: PubChem BioAssay (NCATS).
